Assay results published in PubChem BioAssay (NCATS).
Results filed as inconclusive are left out. Where a call stands in place of a potency, no number is given. Values without a mark were called inactive. Activity calls are given as the source filed them. Calls follow the shape of the dose curve; as a rule, active = well fitted inhibition curve with a large enough effect; inconclusive = small, poorly fitted or top-dose-only effect; inactive = flat fitted curve, though single readings scatter.

Assay: P-glycoprotein substrates identified in KB-8-5-11 adenocarcinoma cell line, qHTS therapeutic library screen (AID 1346987); also: nearly all actives have a fitted effect of over 65% in size
Conditions: KB-8-5-11 (P-gp overexpressing) viability, CellTiter-Glo, 72 h; series mostly up to 44.5 µM
Method in brief: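 Luminescence from CellTiter-Glo, read 5 min after addition, quantified survival of KB-8-5-11 (P-gp-overexpressing) cells exposed to compounds for 72 h. AC50 was derived from concentration-response curves.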

Structure (SMILES)	outcome	Potency	activity change, negative = cytotoxicity
C=C1CCC2(C(=O)OC3OC(CO)C(O)C(O)C3O)CCC3(C)C(=CCC4C5(C)CCC(OC6OC(CO)C(OC7OC(C)C(O)C(O)C7O)C(OC7OCC(O)C(O)C7O)C6O)C(C)(C)C5CCC43C)C2C1 (stereo not drawn)	inactive [at 9.29 µM]	–	–
CC(CCO)CCC1C2(C)CCCC(C)(C)C2CC[C@@]1(C)O (stereo partly drawn)	–	inactive	–
Oc1ccccc1-c1cc(-c2ccccc2F)[nH]n1	–	inactive	–
CC1=C2C3OC(=O)C(C)C3(O)CCC2(C)CCC1 (stereo not drawn)	–	inactive	–
Nc1ccc(-n2nc(C(F)(F)F)cc2C(F)(F)F)cc1	–	inactive	–
O=C1C[C@@]2(C(=O)N1)C(=O)N(Cc1ccc(Br)cc1F)C(=O)c1cccn12	–	inactive	–
CN[C@H](CNC(=O)N1CCC[C@@H]([C@@H](OCCNC(=O)OC)c2cccc(Cl)c2)C1)C[C@H]1CCCOC1	–	inactive	–
C/C=C1/C[N+](C)([O-])C2Cc3c([nH]c4ccccc34)C(=O)CC1C2C(=O)OC (stereo not drawn)	–	inactive	–
CC(=O)NC1CC(=O)C23C(=O)NC(Cc4c[nH]c5ccccc45)C2C(C)=C(C)C(O)C3/C=C/CC(C)/C=C(/C)C(O)C1O (stereo not drawn)	–	inactive	–
CCCCC(=O)N1c2ccccc2NC2=C(C(=O)CCC2)C1c1ccccc1Cl (stereo not drawn)	–	inactive	–
OC[C@@]1(O)CO[C@H](OC[C@H]2O[C@@H](OCCc3ccccc3)[C@H](O)[C@@H](O)[C@@H]2O)[C@@H]1O	–	inactive	–
COc1cc2c(cc1O)C(c1ccc(O)cc1)C(C)C(C)C2 (stereo not drawn)	–	inactive	–
COc1c(C)c(OCC=C(C)C)cc2c1COC2=O	–	inactive	–
CN1CCc2cc(Cl)c(O)cc2[C@@H](c2cccc3c2OCC3)C1	–	inactive	–
COc1c2c(c(C)c3c1C(=O)OC3)OC1(C)CC(O)C34OC(OC)(CC(O)C3(C)C1C2)OC4(C)C (stereo not drawn)	–	inactive	–
CCN=C1N[C@@H]2[C@@H](O)[C@H](O)[C@@H](CO)O[C@@H]2S1	–	inactive	–
COc1cc(C2OCC3(O)C(c4ccc(O[C@@H]5O[C@H](CO)[C@@H](O)[C@H](O)[C@H]5O)c(OC)c4)OCC23O)ccc1O (stereo partly drawn)	–	inactive	–
C=C1CCC2C(C)(C)CC(=O)CC2(C)C1CCC(C)CCO (stereo not drawn)	–	inactive	–
CC(C)c1ccc2c(c1)CCC1[C@](C)(C(=O)O)CCC[C@]21C (stereo partly drawn)	–	inactive	–
C[C@@H]1O[C@@H](O[C@H]2[C@H](OC(=O)[C@]34CCC(C)(C)C[C@H]3C3=CCC5[C@@]6(C)CC[C@H](O[C@@H]7O[C@H](CO[C@@H]8OC[C@H](O)[C@H](O)[C@H]8O[C@@H]8OC[C@@H](O)[C@H](O)[C@H]8O)[C@@H](O)[C@H](O)[C@H]7O)C(C)(C)C6CC[C@@]5(C)[C@]3(C)C[C@H]4O)O[C@H](CO)[C@@H](O)[C@@H]2O)[C@H](O[C@@H]2O[C@H](CO)[C@@H](O)[C@H](O)[C@H]2O)[C@H](O)[C@H]1O[C@@H]1OC[C@@H](O)[C@H](O[C@@H]2OC[C@@H](O)[C@H](O)[C@H]2O)[C@H]1O (stereo partly drawn)	–	–	9.58% [at 5.11 µM]
CC1=C2C[C@@]3(C)[C@@H](CCC[C@@H]3C)C[C@@]2(O)OC1=O	–	inactive	–
CC(O)/C=C/C1(O)C(C)C(O)C(O[C@@H]2O[C@H](CO)[C@@H](O)[C@H](O)[C@H]2O)CC1(C)C (stereo partly drawn)	–	inactive	–
CC(O)CCc1ccc(O[C@@H]2O[C@H](CO)[C@@H](O)[C@H](O)[C@H]2O)cc1 (stereo partly drawn)	–	inactive	–
COc1cc(C)c(C(=O)NC2C(C)OC(OC3CCC(C)C4C3C=C(C)C3/C(C)=C\CC/C(C)=C/C5(C)C=C(C(=O)O)C(C)CC56OC(=O)/C(=C(\O)C34C)C6=O)C(O)C2(C)O)c(O)c1 (stereo not drawn)	inactive [at 9.29 µM]	–	–
CC1OC(OC2C(OC3C(O[C@H]4CC[C@@]5(C)C(CC[C@]6(C)C5CC=C5C7CC(C)(C)CC(O)[C@]7(C)CC[C@]56C)C4(C)C)OC(C(=O)O)C(O)C3O)OCC(O)C2O)C(O)C(O)C1O (stereo partly drawn)	inactive [at 9.29 µM]	–	–
OC[C@@]1(O)CO[C@@H](OC[C@H]2O[C@@H](Oc3ccccc3)[C@H](O)[C@@H](O)[C@@H]2O)[C@@H]1O	–	inactive	–
CC(=O)OC1CC(C(C)(C)O)OC2CCC3(C)OC4=C(C(=O)C=C5C(C)C(OC(C)=O)C6(C)C(C)OC546)C(O)C3C12C (stereo not drawn)	–	inactive	–
CC(=O)O[C@@H]1C[C@@H](C)[C@](O)(CCC2=CC(=O)OC2)[C@@]2(C)CCCC(C)(C)C12 (stereo partly drawn)	–	inactive	–
